The values that follow come from PubChem BioAssay AID686933 (National Center for Advancing Translational Sciences (NCATS), 2013).

Results filed as inconclusive are left out. Active and inactive are the calls of the source. The call rests on the fitted dose curve; in most records, active means well fitted inhibition curve with a large enough effect; inconclusive means small, poorly fitted or top-dose-only effect; inactive means flat fitted curve, though single readings scatter.

The experiment concerns the target Luciferin 4-monooxygenase (Photinus pyralis) (UniProt P08659). Briefly: qHTS screen for small molecules that inhibit ELG1-dependent DNA repair: SAR in Biochemical Luciferin Assay. To be noted: purified firefly luciferase, luciferin luminescence counter-screen; series mostly up to 57.5 µM. From the text:
Cancer cells divide rapidly compared to normal cells in the body. During cell division, cancer cells need to duplicate their genome by DNA replication. The failure of genome duplication leads to cancer cells' death. Therefore, inhibitors of DNA replication could specifically kill cancer cells. Based on this concept, many chemotherapeutic agents were developed and have been used to treat cancer patients. However, there are a limited number of agents available in the clinical setting, and some of those that do exist have low efficacy and severe side effects. Therefore, if we can find the compounds that effectively block DNA replication either by directly damaging DNA or by inhibiting other cellular mechanisms, the options for cancer treatment will be broadened. With this in mind, we developed a quantitative high-throughput ELG1-luciferase reporter gene assay. Small molecules that specifically block ELG1 function in response to DNA damage can be identified by monitoring the suppression of luciferase activity. Since ELG1 defines a pathway for repairing DNA damage, agents blocking ELG1 function can be used to sensitize cancer cells to chemotherapeutic agents whose mechanism of action involves the induction of DNA damage. This counter assay is a luciferase assay, that following treatment with putative ELG1 antagonists, aims to eliminate luciferase enhancers/inhibitors. NIH Molecular Libraries Probe Production Network [MLPCN] NIH Chemical Genomics Center [NCGC] MLPCN Grant: R03 MH092164 Assay Provider: Kyungjae Myung, NHGRI, NIH
3 uL of substrate reagent will be pipetted into each well in 1536-well white, solid-bottom plates using a FRD dispenser, followed by addition of 23 nL of DMSO or compounds by pintool. After compound addition, 1 µL of luciferase will be added into the wells. The plates will be read in a ViewLux CCD-based plate reader.
As to `CCCCCC1C(=O)O[C@H](C)[C@@H](NC(=O)c2cccc(NC=O)c2O)C(=O)OC(C)C1OC(=O)CC(C)C` (some centres undefined), the molecule was classed as inactive. Consider `CN[C@@H]1C[C@@]2(C)O[C@@H]([C@@H]1OC)n1c3ccccc3c3c4c(c5c6ccccc6n2c5c31)C(=O)NC4`, for which the molecule was called inactive.

With `COC[C@H]([C@@H](O)[C@@H](O)C(=O)NCC[C@@H](C)c1nc(/C=C/C[C@H]2OC3(C[C@H](O)[C@H]2C)OC([C@@H](C[C@@H](O)[C@@H](C)[C@@H](O)[C@@H](C)/C=C(C)/C(C)=C/C=C/C(C)=C\C#N)OC)[C@@H](OP(=O)(O)O)C3(C)C)co1)N(C)C` (some centres undefined), the call was inactive.

For `COc1cc2c(cc1OC)C1C(=O)c3c(cc4c(c3O)C=CC(C)(C)O4)OC1CO2` (centres undefined), the molecule was classed as inactive. As for `C[C@@H]1C[C@@H]2[C@H]([C@H]3C=C(COC(=O)c4ccccc4)[C@@H](O)[C@]4(O)[C@@H](O)C(OC(=O)c5ccccc5)=C[C@@]14C3=O)C2(C)C`, the entry is “inactive”; as for `CCCCCCCCCCCCCC(=O)O[C@@H]1[C@@H](C)[C@@]2(O)[C@H](C=C(CO)C[C@]3(O)C(=O)C(C)=C[C@@H]23)[C@@H]2C(C)(C)C12OC(C)=O` (some centres undefined), “inactive”; as for `C[C@@H]1C[C@H]2CC[C@H](O2)[C@H](C)C(=O)O[C@@H](C)C[C@@H]2CC[C@@H](O2)[C@@H](C)C(=O)O[C@H](C)C[C@H]2CC[C@H](O2)[C@H](C)C(=O)O[C@@H](C)C[C@@H]2CC[C@@H](O2)[C@@H](C)C(=O)O1`, “inactive”. For `COc1cc2c(cc1OC)[C@@H]1C(=O)c3ccc4c(c3OC1CO2)CC(C(C)C)O4` (some centres undefined) the value was “inactive”. As for `CO/C1=C\C(C)=C\[C@@H](C)[C@@H](O)[C@H](C)C/C(C)=C/C=C/[C@H](OC)[C@H]([C@@H](C)[C@@H](O)[C@H](C)[C@H]2C[C@@H](O)[C@H](C)[C@@H](C(C)C)O2)OC1=O`, the call was inactive.
